Assay outcomes (PubChem BioAssay)
The list is not random: actives were taken first. Their share in the collection is about 8%.
MARV entry inh: qHTS for inhibitors of binding or entry into cells for Marburg Virus; Marburg virus pseudotyped entry inhibition, cell reporter; Potency, µM (series often up to 37.8 µM), hits mostly inhibitors; 300,000 tested, 1.8% active; calls by dose curve; tested in HEK293 cells
HCMV inh: qHTS Assay for inhibitors of the human cytomegalovirus (HCMV); HFF cells, HCMV-luciferase reporter, 72 h; stronger effect = lower value; activity change, negative = inhibition, % at 57.5 µM; 410,000 tested, 4.5% active; in the data active = activity change below about -60%; inconclusive = no clear call, values can overlap the other calls; inactive = above about -39%
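HFF cells seeded 16 h at 37C, treated with compounds, infected with luciferase-reporter HCMV at MOI 1 PFU/cell; luciferase read at 72 h post infection, normalized to buffer-only and Salinomycin controls.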
SARS PLP yeast: qHTS of Yeast-based Assay for SARS-CoV PLP; S. cerevisiae expressing SARS-CoV PLpro, growth rescue; Potency, µM (top dose mostly 32.9 µM), actives largely listed as activators; 330,000 tested, 0.19% active; AID 485353, 2010; calls by dose curve; also: nearly all actives have a fitted effect of over 55% in size
FMDV inh: High Throughput Screening for Foot and Mouth Disease Virus Antivirals; FMDV antiviral cell-based qHTS; Potency, µM (highest dose often 57.9 µM), hits mostly inhibitors; 410,000 tested, 1.2% active; calls by dose curve; tested in HEK293T cells; also: read-out not given here; nearly all actives have a fitted effect of over 45% in size
LASV entry inh: qHTS for Inhibitors of binding or entry into cells for Lassa Virus; Lassa virus pseudotype entry inhibition, cell reporter; Potency, µM (top dose mostly 37.9 µM), usual class: inhibitors; 300,000 tested, 1.2% active; AID 540256, 2011; calls by dose curve; tested in HEK293 cells; also: nearly all actives have a fitted effect of over 50% in size
HCV inh: qHTS Assay for Inhibitors of Hepatitis C Virus (HCV); Huh7.5.1 HCVcc-Cre infection, luciferase reporter, 44 h; Potency, µM (highest dose often 41.8 µM), usual class: inhibitors; 340,000 tested, 3.4% active; AID 651820, 2012; active = well fitted inhibition curve with a large enough effect; inconclusive = small, poorly fitted or top-dose-only effect, or another doubt; inactive = no such curve, though single readings can be large or run the other way
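Infectious HCVcc-Cre (~0.5 moi) was added to cells just after compound, with cells seeded 4 h earlier at 1,000 per well. Luciferase activity after 44 h culture reported infection; substrate was incubated 15 min at room temperature before reading.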
Of the large screens only hits and unclear results are named; the others gave an inactive call.

COc1ccc(/C=C/C(=O)Nc2ccccc2F)cc1S(=O)(=O)N1CCOCC1	MARV entry inh inconclusive, FMDV inh 25.1µM, LASV entry inh inconclusive, HCV inh 10µM
C/C(CCC12CC3CC(CC(C3)C1)C2)=N\NC(N)=S	SARS PLP yeast inconclusive, LASV entry inh inconclusive, HCV inh 11µM
COCCCNCCCOc1ccc(Cl)cc1C(C)(C)C	MARV entry inh inconclusive, FMDV inh inconclusive, LASV entry inh inconclusive, HCV inh 7.1µM
Cc1ccn2c(=O)cc(COc3ccc(NC(=O)c4ccccc4F)cc3)nc2c1	none (no result: MARV entry inh, SARS PLP yeast, HCV inh)
CC(C)N(CCNC(=O)c1oc(=O)c2ccccc2c1-c1ccccc1)Cc1ccco1	none
CC(=O)Nc1ccc(S(=O)(=O)Nc2ccc3c(c2)CCC3)cc1	MARV entry inh inconclusive, HCMV inh -60, HCV inh inconclusive
COc1ccc([C@]23Cc4cc(OC)c(OC)cc4[C@H](O2)C2=C(CCCC2=O)O3)cc1	none (no result: HCMV inh, SARS PLP yeast, FMDV inh, LASV entry inh, HCV inh)
O=c1cc(-c2ccc(O)cc2)oc2ccc(O)cc12	LASV entry inh inconclusive, HCV inh 32µM
O=C(/C=C/c1ccco1)Oc1cccc2cccnc12	MARV entry inh inconclusive, HCMV inh -72, HCV inh inconclusive
CCOC(=O)C1(C)CCCN(C(=O)c2snnc2C)C1 (stereo not drawn)	none (no result: MARV entry inh, SARS PLP yeast, LASV entry inh, HCV inh)
CC1(C(=O)Nc2ccc(Cl)c(C(F)(F)F)c2)Cc2c(-c3cccc(C(N)=O)c3)ccnc2O1 (stereo not drawn)	FMDV inh inconclusive (no result: MARV entry inh, SARS PLP yeast, LASV entry inh, HCV inh)
Cn1nnnc1NCc1cccc(Cl)c1Cl	MARV entry inh inconclusive, LASV entry inh inconclusive
Cc1ccc2[nH]c(=O)c(CN(Cc3ccccc3)Cc3nnnn3C3CCCC3)cc2c1	MARV entry inh 18µM, HCV inh inconclusive
CCOc1ccc(S(=O)(=O)NCCC(=O)N2CCN(Cc3ccccc3)CC2)cc1	none
COc1cccc2cc(C(C)N(CCCN3CCOCC3)C(=S)Nc3cc(C)cc(C)c3)oc12 (stereo not drawn)	MARV entry inh inconclusive
Cc1ccc(/C=C/c2nc3ccccc3c(=O)[nH]2)cc1	FMDV inh 15.8µM (no result: MARV entry inh, LASV entry inh)
Cc1ccc(S(=O)(=O)c2nc(-c3cccs3)oc2SCc2ccc(F)cc2)cc1	MARV entry inh inconclusive, LASV entry inh inconclusive (no result: SARS PLP yeast, HCV inh)
N#CC1=C(SCC(=O)c2ccccc2)NC2=C(C(=O)CCC2)C1c1ccco1 (stereo not drawn)	MARV entry inh inconclusive, LASV entry inh inconclusive, HCV inh 11µM
CCN(CCCNC(=O)c1cc2cc3ccc(OC)cc3nc2s1)c1ccccc1	MARV entry inh inconclusive, HCMV inh -77, LASV entry inh inconclusive (no result: HCV inh)
CCOC(=O)c1cccc(NS(=O)(=O)c2ccc(-c3coc(C)n3)cc2)c1	none (no result: MARV entry inh, SARS PLP yeast, HCV inh)
CCOc1ccc(S(=O)(=O)Nc2ccc(C(=O)N/N=C(\C)c3ccc(-n4ccnc4)cc3)cc2)cc1	MARV entry inh 11µM, LASV entry inh inconclusive
CCOc1ccc2oc(C(=O)NC3CC(C)(C)NC(C)(C)C3)c(C)c2c1	MARV entry inh inconclusive, HCV inh 13µM
Cn1c(=O)c2c(SCC(=O)N3CCCc4ccccc43)nc(CC(C)(C)C)nc2n(C)c1=O	FMDV inh 22µM, HCV inh inconclusive (no result: MARV entry inh, HCMV inh, LASV entry inh)
C=CCn1c(C)cc(C(=O)COC(=O)[C@@H](NC(=O)c2ccccc2Cl)C(C)C)c1C	MARV entry inh inconclusive, FMDV inh inconclusive, LASV entry inh inconclusive
CC(C)CC(=O)Nc1ccc2oc(-c3ccncc3)nc2c1	none
O=C(N/N=C/c1ccc([N+](=O)[O-])o1)c1ccncc1	LASV entry inh inconclusive, HCV inh inconclusive
CCCS(=O)(=O)NC(=O)C1(C)CCN(C(=O)c2ccc(F)c(C)c2)C1 (stereo not drawn)	none (no result: MARV entry inh, SARS PLP yeast, LASV entry inh, HCV inh)
Cc1ccc(C)c(N2CCN(C(=O)c3ccc(CS(=O)(=O)c4ccccc4C)o3)CC2)c1	MARV entry inh inconclusive, FMDV inh inconclusive, LASV entry inh inconclusive, HCV inh inconclusive
O=C(O)/C=C/c1ccc(S(=O)(=O)Nc2ccc(C(=O)NCC(=O)O)cc2)cc1	none
O=C(c1cnc(N2CCOCC2)c2ccccc12)N1CCN(c2ccccc2F)CC1	none (no result: MARV entry inh, SARS PLP yeast, HCV inh)
O=C1CC(NS(=O)(=O)c2ccc([N+](=O)[O-])cc2)CN1c1ccc2c(c1)OCCO2 (stereo not drawn)	LASV entry inh inconclusive
O=C(CSC(=S)N1CCCC1)c1cc(Br)cc(Br)c1O	MARV entry inh inconclusive, HCMV inh inconclusive, HCV inh 13µM
